Test results from the supplement of paper PMC10338343.
± gives the standard deviation.

System: EfPiwi piRISC loaded with L1MC piRNA (26 nt)
Assay: pre-steady-state target cleavage rate (min^-1); auxiliary factor: 500 nM Ephydatia muelleri Gtsf1; guide: L1MC piRNA 5'p-UAACUAAAUACUAUGCAAGCUGUAGG; MIWI and MILI are mouse PIWI proteins and EfPiwi is from a freshwater sponge; tags in brackets are library labels; higher = faster piRNA-guided slicing of the target
Summary of the method: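 Cleave-'n-Seq reactions paired 0.1 nM transcribed, DNA-blocked target RNA library with 1 nM active affinity-purified piRISC holding one synthetic guide, plus or minus 500 nM GTSF1 partner protein, in HEPES–potassium acetate buffer at 33 °C for 0–8 or 0–960 min. After sequencing of uncleaved targets and normalisation to depth and weakly complementary targets, the pre-steady-state cleavage rate was taken from a burst-and-steady-state fit. Three trials were pooled, and k3 was capped at 0.0001 min^-1.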

Sequence | pre-steady-state target cleavage rate
UCCUGGAUCAGCUUGCAUAGUGUUUAGUUA | 0.0156 ± 0.0035
UCCUCCUACAGCUUGCAAAGUAUUUAGUUA | 0.0392 ± 0.012
UCCUCCUACAUCUUGCAUAGUAUUUAGUUA | 0.0662 ± 0.02
UCCUGGAUGUCGAACCAAAGUAUUUAGUUA | < 0.0001
UCCUGGAUCAGGUAGCAUAGUAUUUAGUUA | 0.00369 ± 0.0035
UCCUGGAUGUCGAACCAUAGUAUUUGUUA | < 0.0001
UCCUGGAUGUCGAACCAUACUAAUUAGUUA | < 0.0001
UCCUGGAAGAGCUUGCAUAGUUUUUAGUUA | 0.00316 ± 0.003
UCCUGCUACACGCUUGCAUAGUAUUUAGUUA | 0.00609 ± 0.0019
UCCUGGAUGUCGAACGUAUCAAUAUAGUUA | < 0.0001
UCCUCUUACAGCUUGCAUAGUAUUUAGUUA | 0.243 ± 0.061
UCCUGGAUCAGCUUGCAUAGUAAUUUGUUA | 0.00366 ± 0.002
UCCUGGAUGUCGAACGUAUCUAUUUAGUAA | < 0.0001
UCCUGGAUGUCGUUCCAUAGUAAUUAGUUA | < 0.0001
UCCUGGAACACCUUGCAUAGUAUAUAGUUA | 0.0051 ± 0.0035
UCCUGCUACAGCUUGCAUAGUAAUUAGAUA | 0.00345 ± 0.0018
UCCUGGUACAGCUUGGAUAGUAUUUAGUAA | 0.00283 ± 0.0021
UCCUGCUAGUCCUUGCAUAGUAUUUAGAAA | 0.00294 ± 0.0025
UCCUGGAUGUCGAACGUAAGGAUUUAGUUA | < 0.0001
UCCUCGUACAGCUUGCAUAGUAUUUUGUUA | 0.007 ± 0.0031

Sequence | pre-steady-state target cleavage rate
UCCUGGAUGUCGAACGUUAGUAAAAAGUUA | < 0.0001
UCCUGGAACUGCUUGCAUAGUAUUUAGUUA | 0.0203 ± 0.006
UCCUGCUACAGCUUGCAUAGUAUUAUGUAA | 0.00194 ± 0.0019
UCCUCCUACAGCUUGGAUAGUAUUUAGAAA | 0.00325 ± 0.0015
UCCUGCUACAGCUUCCAUAGUAUUUUCAAA | 0.0032 ± 0.0021
UCCUGGAUGUCGAAGGAUACUAUUUAGUUA | < 0.0001
UCCUCCUACAGCUUCGAUAGUAUUUAGUUA | 0.0137 ± 0.0042
UCCUGCUACAGCUUGCAUAGUAUUUAGUUA [g2:g25:cont:t1A] | 0.0357 ± 0.011
UCCUGCAUACAGCUUGCAUAGUAUUUAGUUA | 0.11 ± 0.032
UCCUCCUACAGCUUGCAUUGUUUUUAGUUA | 0.00277 ± 0.0025
UCCUGGAUGUCCUUGCAUAGUAUUUAGUAUA | 0.00442 ± 0.0031
UCCUGCUACAGCUUGCAUAGUAUUCUAGUUA | 0.0043 ± 0.002
UCCUGGAUGUGCUUUCAUAGUAUUUAGUUA | 0.0041 ± 0.0024
UCCUCCUACAGCUUCCAUAGUAUUUAGAUA | 0.00393 ± 0.0021
UCCUGCUACAGCUUGCAAAGUAAUUAGUUA | 0.00362 ± 0.0019
UCCUGGUACAGCUUGCAUAGAAUUUAGAAA | 0.00253 ± 0.0021
UCCUGGAACAGCUUGCACAGUAUUUAGUUA | 0.0589 ± 0.015
UCCUCCUACAGCUUGCAUAGUAUUUAGCUA | 0.00335 ± 0.0016
UCCUGGAAGUGCUUGCAUAGUAUUUAGAAA | 0.00379 ± 0.0018
UCCUGGUACAGGAUGCAUAGUAUUUAGAAA | 0.00448 ± 0.004
